“And” between values parts separate entries of the source, which are not always exact repeats. Equal entries are not always repeated. Out of some 5,500 compounds screened, about 2,000 (36%) were called active. Roughly 18% stayed inconclusive and do not appear here. Cut-off read from the data, not from the text of the source: active = normalized growth mostly below about 0.91 (no sharp cut-off); inconclusive = no clear call, values can overlap the other calls; inactive = mostly above about 0.92. Some of the results follow.
Assay: chemical genetic growth profiling, strain panel (AID 1159580);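 note: tested at 20 µM; growth read once vehicle control cultures reached saturation at 30 °C; 1 = growth at the plate median or of vehicle wells; lower values mean less growth of the strain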
Details: S. cerevisiae deletion strains, growth OD

Measured: normalized growth

CC(=O)Oc1cc(OC(C)=O)c2c(c1)O[C@H](c1ccc(OC(C)=O)c(OC(C)=O)c1)[C@@H](OC(C)=O)C2
inactive: locus YAL013W, strain DEP1, active compounds read low 1 | locus YAL021C, strain ccr4, active compounds read low 1 | locus YAL026C, strain drs2, active compounds read low 0.995 | locus YAL030W, strain snc1, active compounds read low 1 | locus YBL061C, strain skt5, active compounds read low 1 | locus YBR009C, strain hhf1, active compounds read low 1.02 | locus YBR021W, strain FUR4, active compounds read low 0.975 | locus YBR023C, strain chs3, active compounds read low 1 | locus YBR171W, strain sec66, active compounds read low 1 | locus YBR229C, strain ROT2, active compounds read low 0.992 | locus YBR231C, strain swc5, active compounds read low 0.99 | locus YBR279W, strain paf1, active compounds read low 1 | locus YCL011C, strain gbp2, active compounds read low 1 | locus YCL016C, strain dcc1, active compounds read low 1 | locus YCL029C, strain bik1, active compounds read low 0.965 | locus YCL061C, strain MRC1, active compounds read low 0.994 | locus YCL069W, strain vba3, active compounds read low 1 | locus YCR088W, strain abp1, active compounds read low 1 | locus YDL005C, strain med2, active compounds read low 1 | locus YDL035C, strain GPR1, active compounds read low 0.995 | locus YDL040C, strain nat1, active compounds read low 1 | locus YDL074C, strain BRE1, active compounds read low 0.99 | locus YDL101C, strain DUN1, active compounds read low 0.994 | locus YDL134C, strain PPH21, active compounds read low 1.04 | locus YDL185W, strain tfp1, active compounds read low 0.972 | locus YDL192W, strain arf1, active compounds read low 0.98 | locus YDR001C, strain nth1, active compounds read low 1 | locus YDR069C, strain doa4, active compounds read low 0.994 | locus YDR101C, strain arx1, active compounds read low 0.961 | locus YDR137W, strain rgp1, active compounds read low 1.02 | locus YDR159W, strain sac3, active compounds read low 0.999 | locus YDR162C, strain NBP2, active compounds read low 0.997 | locus YDR195W, strain ref2 0.966 | locus YDR297W, strain sur2, active compounds read low 1.01 | locus YDR318W, strain mcm21, active compounds read low 1.01 | locus YDR334W, strain swr1, active compounds read low 1 | locus YDR335W, strain msn5, active compounds read low 0.997 | locus YDR388W, active compounds read low 0.978 | locus YDR392W, strain spt3, active compounds read low 0.927 | locus YDR502C, strain sam2, active compounds read low 0.984 | locus YEL003W, strain gim4, active compounds read low 1 | locus YEL037C, strain rad23, active compounds read low 1 | locus YEL061C, strain CIN8 (second series), active compounds read low 0.998 | locus YEL061C, strain CIN8, active compounds read low 1 | locus YER015W, strain faa2, active compounds read low 0.995 | locus YER016W, strain bim1, active compounds read low 0.999 | locus YER110C, active compounds read low 0.97 | locus YER111C, strain swi4, active compounds read low 1 | locus YER155C, strain BEM2 (second series), active compounds read low 1 | locus YER155C, strain BEM2, active compounds read low 1 | locus YER167W, strain BCK2, active compounds read low 1 | locus YFR010W, strain ubp6, active compounds read low 1 | locus YGL078C, strain dbp3, active compounds read low 0.979 | locus YGL086W, strain mad1, active compounds read low 0.955 | locus YGL167C, strain pmr1, active compounds read low 1 | locus YGL173C, strain kem1, active compounds read low 1.01 | locus YGL227W, strain vid30, active compounds read low 0.993 | locus YGL240W, strain doc1, active compounds read low 1 | locus YGL248W, strain PDE1, active compounds read low 0.993 | locus YGL253W, strain hxk2, active compounds read low 0.997 | locus YGR078C, strain PAC10, active compounds read low 0.991 | locus YGR135W, strain pre9, active compounds read low 0.992 | locus YGR229C, strain SMI1, active compounds read low 0.992 | locus YGR252W, strain gcn5, active compounds read low 1.1 | locus YHR013C, strain ard1, active compounds read low 0.967 | locus YHR027C, strain rpn1, active compounds read low 1 | locus YHR030C, strain SLT2, active compounds read low 0.998 and 0.994 | locus YHR079C, strain IRE1 (second series), active compounds read low 0.98 | locus YHR079C, strain IRE1, active compounds read low 0.98 | locus YHR094C, strain hxt1, active compounds read low 0.985 | locus YHR129C, strain ARP1, active compounds read low 1 | locus YHR142W, strain chs7, active compounds read low 1.02 | locus YHR200W, strain rpn10, active compounds read low 0.982 | locus YIL066C, strain RNR3, active compounds read low 0.978 | locus YIL073C, strain SPO22, active compounds read low 1.01 | locus YIL125W, strain kgd1, active compounds read low 0.975 | locus YIR030C, strain dcg1, active compounds read low 0.982 | locus YJL092W, strain hpr5, active compounds read low 0.997 | locus YJL095W, strain BCK1 (second series), active compounds read low 1 | locus YJL095W, strain BCK1, active compounds read low 1.02 and 0.979 | locus YJL115W, strain asf1, active compounds read low 0.99 | locus YJL129C, strain trk1, active compounds read low 0.995 | locus YJL134W, strain LCB3, active compounds read low 0.997 | locus YJL154C, strain vps35, active compounds read low 0.997 | locus YJL164C, strain tpk1, active compounds read low 1 | locus YJL166W, strain qcr8, active compounds read low 1.01 | locus YJL168C, strain set2, active compounds read low 0.981 | locus YJL187C, strain SWE1 (second series), active compounds read low 0.985 | locus YJL187C, strain SWE1, active compounds read low 1 | locus YJR043C, strain POL32, active compounds read low 1.01
